Experimental data: article PMC4336329 (PLoS ONE, 2015)
Hit rate of the full screen: of about 310,000 compounds, about 14,000 (4.5%) showed an effect of 50% or more. Effects have a minus sign here. What follows is part of a selection rich in strong results, with near analogues and random picks from the rest.

biological target: human ether-à-go-go-related gene (hERG) potassium channel (human, UniProt Q12809); assay: primary screen, population patch clamp on CHO cells stably expressing hERG; higher = less effect of the substance
Sequence (Q12809 whole entry, looked up): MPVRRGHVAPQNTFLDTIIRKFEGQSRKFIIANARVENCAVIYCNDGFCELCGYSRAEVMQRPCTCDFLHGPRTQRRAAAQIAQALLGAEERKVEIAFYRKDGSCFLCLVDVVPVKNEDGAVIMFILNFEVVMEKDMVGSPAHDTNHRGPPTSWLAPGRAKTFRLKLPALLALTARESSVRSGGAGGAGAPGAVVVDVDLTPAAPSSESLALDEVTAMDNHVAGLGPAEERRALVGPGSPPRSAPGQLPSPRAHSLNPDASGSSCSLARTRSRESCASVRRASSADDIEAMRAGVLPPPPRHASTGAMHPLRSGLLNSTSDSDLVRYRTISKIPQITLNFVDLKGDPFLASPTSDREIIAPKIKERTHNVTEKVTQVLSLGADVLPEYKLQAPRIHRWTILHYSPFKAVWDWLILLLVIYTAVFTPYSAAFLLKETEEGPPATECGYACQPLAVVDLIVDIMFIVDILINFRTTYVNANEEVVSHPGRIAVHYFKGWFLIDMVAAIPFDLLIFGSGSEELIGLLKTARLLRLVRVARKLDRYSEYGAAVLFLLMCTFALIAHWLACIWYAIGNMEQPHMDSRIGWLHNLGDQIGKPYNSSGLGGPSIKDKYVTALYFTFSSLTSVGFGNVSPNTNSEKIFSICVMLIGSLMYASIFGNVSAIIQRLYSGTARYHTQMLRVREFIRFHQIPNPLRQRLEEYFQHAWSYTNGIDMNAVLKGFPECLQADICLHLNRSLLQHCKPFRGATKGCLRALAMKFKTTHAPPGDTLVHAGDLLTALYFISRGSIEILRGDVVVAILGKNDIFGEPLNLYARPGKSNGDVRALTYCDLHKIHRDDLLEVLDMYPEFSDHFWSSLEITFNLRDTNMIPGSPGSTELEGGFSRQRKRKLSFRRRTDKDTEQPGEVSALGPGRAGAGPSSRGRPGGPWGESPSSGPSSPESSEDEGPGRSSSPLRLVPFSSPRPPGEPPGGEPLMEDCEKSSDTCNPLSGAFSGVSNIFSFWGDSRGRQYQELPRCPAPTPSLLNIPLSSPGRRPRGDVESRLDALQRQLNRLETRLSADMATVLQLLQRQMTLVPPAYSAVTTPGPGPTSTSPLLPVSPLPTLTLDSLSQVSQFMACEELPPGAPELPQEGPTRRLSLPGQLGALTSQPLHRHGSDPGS
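Also: peak tail current of the secondary pulse compared with the same well before compound.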

SMILES | hERG current change (%, negative = inhibition) at 10uM [%]
COc1ccc2cc1Oc1ccc(cc1)C[C@H]1c3cc(c(OC)cc3CCN1C)Oc1c(OC)c(OC)cc3c1[C@@H](C2)N(C)CC3 | -57.4
O=C(NCC1CCCO1)C1CCN(c2ccc(S(=O)(=O)N3CCCC3)cc2)CC1 (stereo not drawn) | -4.69
CN(C)CCNC(=O)c1c(NC(=O)c2ccccc2)sc2c1CCCC2 | -25.9
COc1ccc(COC(=O)C2CC(=O)N(Cc3ccccc3)C2)cc1 (stereo not drawn) | -34.1
COC(CNC(=O)c1ccc2c(c1)ncn2-c1cc(C)cc(C)c1)OC | -22.5
O=C(COC(=O)c1cc(Cl)ccc1[N+](=O)[O-])NCc1ccc(Cl)cc1Cl | -11.8
Cn1c(=O)c2c(nc(NCc3ccco3)n2CC(O)CO)n(C)c1=O (stereo not drawn) | 22.1
COc1cc(Cl)c(CC(=O)c2c[nH]c3ccccc23)cc1OC | 15.9
NC(=O)C(c1ccc(Cl)cc1)c1ccc(Sc2ccc(Cl)cc2)nn1 (stereo not drawn) | -9.96
COc1ccc(NC(=O)N(Cc2cc3cc(C)ccc3[nH]c2=O)CC2CCCO2)cc1 (stereo not drawn) | -25.2
Cc1ccc(-c2noc(CSc3ccccc3)n2)cc1 | 10.2
CC(C)CN(CCCNC(=O)CN1C(=O)COc2ccc(S(=O)(=O)N3CCCCCC3)cc21)CC(C)C | -52
Cc1cccc(-c2nc3ccc(C(=O)NCCN4CCN(C)CC4)cc3nc2-c2cccc(C)c2)c1 | -11.7
N=c1c2c3c(sc2nc2n1CCCCC2)CCCCC3 | -53
Cc1cccc(OCC(=O)Nc2cc(C)ccc2O)c1 | 12.4
O=Cc1ccc(OCCCOc2cccc3cccnc23)cc1 | -54.3
O=C(NCc1ccncc1)C1CCN(S(=O)(=O)Cc2ccccc2)CC1 | -10.4
CC(C)Cn1c(-c2ccco2)csc1=Nc1cccnc1 | 8.45
FC(F)(F)Oc1ccc(NC2=NCCCS2)cc1 | -24.4
Cc1ccccc1NCCC(=O)Nc1ccc(F)cc1 | -21.4
O=c1cc(NC2CCCCCC2)[nH]c(=O)[nH]1 | 4.69
CN(C)S(=O)(=O)c1ccc(NC(=O)COc2ncnc3sccc23)cc1 | 15.7
CNC(=O)Nc1ccc(C2SCCS2)cc1 | 7.02
Cc1cc(C(F)F)n2nc(C(=O)Nc3ccc(F)cc3F)nc2n1 | -2.95
